# According to PubChem BioAssay (NCI):
# This is part of a sample that, as a whole, favours compounds with a hit. Of some 83,000 tested, about 20% had one in any assay.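 A percent growth of 40 corresponds to 60% growth inhibition; 0 means no net growth; -100 means all cells died. Active threshold: below 10.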 Unmarked numbers belong to inactive results. Active and inactive are the calls of the source.
# What was measured:
# Assay in all cases: NCI-60 one-dose screen, 48 h (100 = growth as untreated, 0 = no growth, -100 = all killed)
# Conditions in all cases: 10 µM unless noted
# HCT-15 colon = system: HCT-15 colon
# HT29 colon = system: HT29 colon
# SNB-75 CNS = system: SNB-75 CNS
# SNB-19 CNS = system: SNB-19 CNS
# U251 CNS = system: U251 CNS
# PC-3 prostate = system: PC-3 prostate
# SK-MEL-5 melanoma = system: SK-MEL-5 melanoma
# UACC-62 melanoma = system: UACC-62 melanoma
# LOX IMVI melanoma = system: LOX IMVI melanoma
# SK-MEL-28 melanoma = system: SK-MEL-28 melanoma
# SK-MEL-2 melanoma = system: SK-MEL-2 melanoma
# EKVX NSCLC = system: EKVX NSCLC
# SN12C renal = system: SN12C renal
# UO-31 renal = system: UO-31 renal
# ACHN renal = system: ACHN renal
# CAKI-1 renal = system: CAKI-1 renal
# A498 renal = system: A498 renal
# CCRF-CEM leukemia = system: CCRF-CEM leukemia
# MOLT-4 leukemia = system: MOLT-4 leukemia
# TK-10 renal = system: TK-10 renal
SMILES,growth (HCT-15 colon) [%],growth (HT29 colon),growth (SNB-75 CNS),growth (SNB-19 CNS) [%],growth (U251 CNS),growth (PC-3 prostate) [%],growth (SK-MEL-5 melanoma),growth (UACC-62 melanoma) [%],growth (LOX IMVI melanoma),growth (SK-MEL-28 melanoma) [%],growth (SK-MEL-2 melanoma) [%],growth (EKVX NSCLC) [%],growth (SN12C renal) [%],growth (UO-31 renal) [%],growth (ACHN renal) [%],growth (CAKI-1 renal) [%],growth (A498 renal),growth (CCRF-CEM leukemia),growth (MOLT-4 leukemia),growth (TK-10 renal) [%]
Cc1sc2nc(NCCN)[nH]c(=O)c2c1C,92.8,95.1%,67.4%,87.5,95.9%,93.3,96%,95.4,91.3%,98.4,103,89.6,90,91.4,91.2,100,91.8%,117%,106%,–
O=C1Nc2ccc(Cl)cc2/C1=C/c1ccc[nH]1,34.2,107%,114%,106,100%,111,77.5%,102,95.5%,129,96.2,–,87.5,47.7,59.6,45.7,134%,96.2%,83.4%,61.4
Cc1cc(O)cc(-c2nn(C)cc2-c2cc(N3CCOCC3)nc(-c3cccnc3)n2)c1,22.7,17.4%,1.48% (active),33.8,21.5%,22.7,1.65% (active),18.1,25.6%,46.8,51.5,–,32.3,30.5,37.9,43.9,-36.3% (active),24.3%,26.8%,51.6
COc1c2c(cc3c1C(=O)N[C@@H]1[C@@H](O)[C@@H](O)[C@H](O)C[C@@H]31)OCCO2,102,106%,99.3%,102,100%,97.7,99.1%,96.7,101%,106,100,–,103,86.4,103,94,104%,105%,99.6%,95.7
CCCCCCCCCCOC(=O)c1nn(C(C)=O)c2cc(C)c(C)cc12,98.8,92.1%,115%,105,93.3%,73.7,99.5%,93.3,87.9%,109,104,91.6,102,71.7,97.1,88.8,79.1%,92.2%,82.7%,–
O=C(NN1C(=O)CSC1c1cccc([N+](=O)[O-])c1)c1ccc(NC(=O)c2ccccn2)cc1 (configuration not stated),92.3,105%,98.9%,97.8,106%,107,102%,96,94.9%,99.3,102,–,96.9,94.5,103,98.7,97.5%,110%,69.7%,97
Cc1ccc(-c2csc(NC(=O)CSc3nc(N)cc(N)n3)n2)cc1,75.2,87.8%,81.1%,64.2,78.1%,70.5,2.45% (active),55.1,60.2%,88.7,51.6,46.4,82.9,64.1,65.8,79,66.3%,50%,44.4%,–
C[C@H]1[C@H](C)CC[C@]2(C(=O)NCCNCCN)CC[C@]3(C)C(=CC[C@@H]4[C@@]5(C)CCC(=O)C(C)(C)[C@@H]5CC[C@]43C)[C@H]12,13.1,4.06% (active),65%,71.6,-28.6% (active),38.5,85.3%,77.5,-76.7% (active),81.5,91.4,79.4,68.2,60.3,77.1,61.5,75%,-11.7% (active),-9.76% (active),–
O=C(O)c1cn(C2CC2)c2cc(N3CCN(C(=O)N4CCOCC4)CC3)c(F)cc2c1=O,103,102%,98.1%,105,103%,91.9,99.4%,97.3,87.1%,104,103,101,101,79.6,100,96.5,117%,108%,117%,–
COc1ccc(-c2cc(-c3cn(-c4cccc(Cl)c4)nc3-c3ccc(OC)cc3)on2)cc1,91.2,93.6%,99.2%,92.7,90.2%,86.5,98%,94,102%,105,86.8,98.8,89,77.3,101,93.5,78.6%,88.1%,77%,–
COc1ccc2c(c1)C(C)Cc1c(ncnc1-n1cnc3cc(C)ccc31)N2C (configuration not stated),13.2,5.82% (active),63.3%,33.5,18.5%,24.7,-14.1% (active),36.1,21.9%,64.3,47.4,–,30.1,43.5,29,23.2,6.42% (active),7.96% (active),11%,53.6
COc1cc(OC)c2c(=O)c3c(CC=C(C)C)cc(OC)c(O)c3oc2c1,59.8,95.4%,60%,92.7,85.1%,99.2,76.4%,75.2,82%,88.4,91.4,89.6,96,72,79.7,75.3,67.7%,76.9%,66.4%,–
CN(C)CCn1c(=O)c2ccccc2n2nc3ccccc3c12,84.1,78.9%,93.5%,78.1,88.8%,99.3,87.2%,72.7,56.4%,116,128,94.1,69.9,52.9,46.6,77.6,9.6% (active),81.8%,29.9%,–
COc1cccc(CNc2c3ccccc3nc3ccccc23)c1OC,19.8,14.4%,68%,35.5,34.5%,37.6,55.8%,51.3,13%,66.1,79.2,36.3,30.9,25.2,21.1,–,-4.13% (active),39.5%,–,–
O=C(Nc1cccnc1Nc1ccc(Cl)cc1)c1cn(Cc2cccc(Oc3ccccc3)c2)nn1,25.6,27.2%,42.1%,50.1,39.4%,35,12.6%,30.6,31.1%,61.7,61.8,53.5,46.4,31.9,55.2,53.6,26.6%,39%,28.8%,–
Cc1nc2sc(C(=O)Nc3cccc4ccccc34)c(N)c2cc1C(=O)c1ccccc1,14,14.7%,11.9%,26.9,22.8%,21.3,25%,33.4,41.8%,59.8,46.6,46,36.6,43.5,41.6,36.5,-10.9% (active),12%,21.4%,–
